Bioassay records deposited in PubChem BioAssay by several laboratories.
Shn3 inh set2: Schnurri-3 reporter inhibition in Clone20 osteoblasts; Clone20 osteoblast Shn3 3'UTR firefly luciferase, 24 h; inhibition, % at 12.5 µM; hit rate 0.52% among 360,000; AID 588674;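 active = mean inhibition of at least 75% with every replicate also reaching 75%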;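 note: 0% = median of neutral control wells and 100% = pilot-screen positive control compound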
TRPM1 prom inh: inhibitors of MITF-driven TRPM1 promoter in melanoma cells | SK-MEL-5 TRPM1 promoter luciferase, 24 h | inhibition, % at 12.5 µM | hit rate 0.83% among 330,000 | AID 488899;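 active = mean inhibition across replicates of 60% or more, whatever share of single replicates reaches that level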
TROY signal inh: inhibitors of TROY-dependent NF-kB signaling; AID 1347056; hit rate 0.98% among 360,000; inhibition, % at 10 µM; Q293 LMP1-TROYcd NF-kB luciferase reporter, 4 h;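 active = compounds whose plate-normalised and pattern-corrected inhibition of the luciferase reporter signal at the single screening dose is 50% or more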
TWEAK-Fn14 inh: blocks TWEAK-Fn14 interaction in a reporter cell assay | inhibition, % at 10 µM | hit rate 2% among 360,000 | TWEAK-stimulated Fn14 reporter cells, luciferase luminescence, 8 h; in the data active = inhibition above about 50%
EBV LMP1 NFkB: reduces LMP1-driven NF-kappaB luciferase signal | inhibition, % at 12.5 µM | AID 504558 | LMP1-induced NF-kappaB luciferase reporter cells, luminescence | hit rate 0.69% among 350,000; in the data active = inhibition above about 41%;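 note: 0% = neutral control wells and 100% = reference inhibitor control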
Peg3 prom inh: Peg3 promoter activity inhibition; hit rate 1.7% among 360,000; HeLa PEG-Prom luciferase reporter, luminescence, overnight; inhibition, % at 20 µM;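 active = inhibition of at least 50% at 20 µM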
* hit, by the source's call; · = not tested or not shown. A selection: hits, their analogues and other compounds. The true share with any hit is near 4.1%.

SMILES | Shn3 inh set2 | TRPM1 prom inh | TROY signal inh | TWEAK-Fn14 inh | EBV LMP1 NFkB | Peg3 prom inh
C[C@@H]1CN([C@@H](C)CO)S(=O)(=O)c2ccc(/C=C/c3ccccc3)cc2O[C@@H]1CN(C)Cc1ccc(C(=O)O)cc1 | -5.0 | · | 35.7 | 30.1 | 54.8* | 12.7
CCC(=O)NN1CCc2cc3ccc(C)cc3nc21 | -4.4 | 8.4 | -12.7 | -6.3 | 9.5 | 6.8
O=C(O)CSCC(=O)N1CCN(c2nc3cc(Cl)ccc3s2)CC1 | 8.1 | -15.9 | 5.1 | 61.6* | 1.3 | -2.4
COc1ccc(-c2cc3c(=O)n(CC(=O)NCCCN4CCC(N5CCCCC5)CC4)ncn3n2)cc1 | 6.8 | -36.6 | -37.8 | -1.2 | 2.6 | -120.8
O=C(N/C(=C/c1cccc(Br)c1)C(=O)N1CCOCC1)c1ccco1 | -28.7 | · | -3.6 | 12.7 | 3.3 | -20.1
CCCCCn1c(N2CCOCC2)nc2c1c(=O)n(CC(N)=O)c(=O)n2C | 10.5 | -3.7 | 14.3 | -13.8 | 64.2* | -4.3
CCc1ccc([C@@H]2CC=C(C(=O)O)[C@H](c3ccc(F)cc3)N2S(=O)(=O)c2ccc(C)cc2)cc1 | -30.7 | -17.8 | 20.2 | 0.2 | 3.2 | 14.8
Cc1ccc(S(=O)(=O)Nc2nc(-c3ccccc3)cs2)cc1 | -11.4 | -11.8 | 7.9 | 4.6 | -4.2 | 16.7
COc1ccc(OC)c(C(=O)/C=C/c2cccnc2)c1 | -19.0 | 2.3 | -16.3 | 27.4 | 12.7 | 75.5*
Cc1ccc(S(=O)(=O)/N=C2/C=C(Sc3ncn[nH]3)C(=O)c3ccccc32)cc1 | 98.5* | 91.3* | 38.1 | 94.7* | 64.0* | 105.7*
O=C(CSc1ncccc1-c1nc2ccccc2[nH]1)N1CCN(c2ccccc2F)CC1 | -1.9 | 5.8 | 57.4* | 70.7* | 8.8 | 10.9
Cc1ccccc1Nc1nc(N)c2ccccc2n1 | -46.8 | -27.4 | -33.7 | 53.5* | 4.0 | -200.9
O=C(NNC(=S)NC(=O)c1ccccc1Cl)c1cccc([N+](=O)[O-])c1 | 2.2 | 3.8 | 15.3 | 2.0 | -1.7 | 7.1
CCOc1ccc(OCC(=O)Nc2nccs2)cc1 | 8.0 | 52.2 | 64.7* | 84.9* | 42.9* | 59.0*
CC(C)S(=O)(=O)c1csc(NC(=O)Nc2cc(Cl)ccc2Cl)c1Cl | 13.5 | 1.2 | 44.2 | 32.5 | 7.8 | 8.9
Cc1csc(NC(=O)c2ccc(OCC3CCCO3)cc2)n1 (stereo not drawn) | -11.0 | -14.3 | 23.0 | 68.6* | 34.9 | -56.6
Fc1cccc(Cl)c1CSc1ncn[nH]1 | -13.0 | -13.4 | 78.1* | -11.4 | -6.4 | 1.0
C=C(C)COc1ccc(-c2n[nH]c(C)c2-c2ccc(OC)cc2)c(O)c1 | 39.5 | 5.7 | -9.6 | 1.7 | 3.4 | 79.9*
Cc1ccccc1C(=O)NC1CCN(C(=O)NC2CCCCC2)CC1 | 4.5 | -6.3 | 3.3 | 53.2* | 7.3 | -3.6
N#Cc1cccc(CN2CCC(=O)N([C@H](CO)Cc3ccccc3)CC2)c1 | -30.0 | -3.7 | -3.9 | -7.8 | 13.5 | 17.9
Cc1ccnc(NC(=O)COc2ccc3c(c2)CCC3)c1 | -44.3 | -42.7 | 40.1 | 79.4* | -19.0 | -108.6
COCCNC(=O)[C@@H]1CCCN1C(=O)C1CCN(S(=O)(=O)c2ccc(C)cc2)CC1 | 8.6 | 8.1 | -3.4 | 0.6 | 0.5 | 6.4
COc1ccc(NS(=O)(=O)c2ccc3oc(SCc4ccc(F)cc4)nc3c2)cc1 | 43.9 | 4.9 | 50.6* | 48.3 | 6.8 | 25.9
O=C(NCCc1ccc(F)cc1)Nc1ccc([N+](=O)[O-])cc1 | 17.7 | -15.3 | -1.2 | -9.4 | -17.9 | -56.2
O=C(NCc1ccccc1)c1ccc(CS(=O)Cc2cccc(Cl)c2)o1 (stereo not drawn) | -3.8 | · | 3.3 | -4.8 | 1.1 | 3.0
SMILES | Shn3 inh set2 | TRPM1 prom inh | TROY signal inh | TWEAK-Fn14 inh | EBV LMP1 NFkB | Peg3 prom inh
CCN(CC)c1ccc(/C=N/NC(=O)c2cccc(S(=O)(=O)Nc3ccccc3OC)c2)c(O)c1 | 82.8 | 71.8* | -7.1 | -10.3 | 57.9* | 46.6
Cc1ccc(C(C[N+](=O)[O-])n2nc(C)cc2C)cc1 (stereo not drawn) | -3.0 | 54.7 | -3.6 | 12.5 | 10.5 | 28.3
COc1ccc(N/C(N)=N/c2nc(C)cc(C)n2)cc1 | 14.0 | · | -4.5 | -50.2 | 5.7 | 4.7
Cc1ccc([N+](=O)[O-])cc1NC(=S)NC(=O)C(C)(C)C | 0.4 | 1.5 | -24.6 | -11.4 | -2.0 | 2.4
CCCN(CC(=O)Nc1ccccc1Br)CC(=O)Nc1ccc(F)c(F)c1F | -44.1 | 1.0 | 37.6 | 25.9 | -26.6 | 15.8
Cc1ccccc1N(CC(=O)NCc1ccco1)C(=O)CCC(=O)Nc1nccs1 | 15.5 | 0.8 | -9.5 | 81.5* | 2.7 | -14.5
COCCn1c(C)cc(C2=NNC(=Nc3ccccc3F)SC2)c1C | 67.4 | 66.8* | 89.4* | 105.4* | 64.3* | 6.0
CCOC(=O)Nc1ccc2nc(Sc3ccc(Cl)cc3)sc2c1 | 25.7 | 9.4 | 81.5* | 9.3 | 0.1 | 14.6
Cc1cc(CC(C)C)n(-c2nc3ccccc3c(=O)n2OCC(N)=O)n1 | -27.2 | -20.9 | 52.8* | 32.2 | -19.9 | -118.6
O=C(N/N=C/c1cc(Cl)cc([N+](=O)[O-])c1O)c1cccc(S(=O)(=O)N2CCOCC2)c1 | -6.3 | 4.9 | 7.4 | -0.5 | -1.6 | -9.5
Cc1cn2c(nc1=O)OC1CC2OC1CO (stereo not drawn) | 6.5 | -2.3 | 9.4 | 15.5 | -6.3 | 8.0
C#CCOCCOCCOCCNc1nc(N2CCN(C(=O)CCCCCCCCCCNC(=O)Cn3cc(CCCCCN)nn3)CC2)nc(N2CCN(C(=O)CCCCCCCCCCNC(=O)[C@@H](CCC(=O)O)n3cc(CCCCCN)nn3)CC2)n1 | 7.5 | -6.0 | -4.8 | -16.2 | 1.7 | -42.0
CCC12CCC3c4ccc(O)cc4CCC3C1CC(O)C2O (stereo not drawn) | -20.7 | 9.8 | -4.9 | -21.3 | -2.5 | 8.9
O=C(Nc1ccc2c(c1)OCCO2)c1ccco1 | -29.2 | 5.3 | 37.6 | 61.1* | 23.5 | -71.1
C=CCn1c(SCC(=O)c2cccs2)nc2sc(CC)cc2c1=O | 77.7 | 16.3 | 40.6 | 78.9* | 18.1 | 11.9
COc1cc(C(CC(=O)Nc2cc(C)ccn2)N2Cc3ccccc3C2=O)cc(OC)c1OC (stereo not drawn) | -19.3 | -2.7 | 14.1 | -23.3 | -5.2 | -3.2
CCOC(=O)N1CCN(C(=O)Nc2ccc3nc(C)c(C)nc3c2)CC1 | 3.9 | -5.9 | -3.3 | -17.7 | -5.4 | 7.5
CCCOc1ccccc1C1CC(=O)Nc2cc3c(cc21)OCCO3 (stereo not drawn) | 87.3* | 36.8 | 48.1 | 55.4* | 4.3 | 7.1
CSc1nc(N)c(C#N)c(-c2ccc(Cl)cc2)c1C#N | 10.7 | 2.8 | -19.8 | 32.3 | -7.6 | 57.8*
CC(C)(CO)CN1CCC(n2nccc2NC(=O)C2CCCC2)CC1 | 2.1 | 3.7 | 0.9 | -8.2 | -4.6 | 15.8
Cc1ccc(S(=O)(=O)N(C)c2ccc(OCC(=O)Nc3nc4c(ccc5ccccc54)s3)cc2)cc1 | 33.8 | -5.5 | 5.7 | -7.2 | 8.0 | -53.0
COCCN(C(=O)COC(=O)c1ccc(Cl)nc1)c1c(N)n(Cc2ccccc2)c(=O)[nH]c1=O | -12.5 | -14.6 | -8.0 | 6.4 | -1.0 | -19.1
COc1ccc2c(c1)c([C@@H]1[C@H](C)[C@H]3CCCC[C@H]3CN1S(=O)(=O)c1ccc(C)cc1)cn2C | 19.8 | 11.3 | 13.3 | 84.4* | 3.8 | 10.6
